Among the data in PubChem BioAssay (NCI) are growth values, retold here.

Each structure is given as a SMILES string. About 83,000 compounds went through this panel and 20% of them were active in at least one assay; those are over-represented in the sample as a whole.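 Testing used 96-well plates and a 48-hour single-concentration exposure. Example: -40 means 40% of the starting cells died.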 A number with no mark means an inactive call. Active and inactive are the calls of the source. The calls were made as follows: active = growth percent below 10; inactive = the rest.

Test systems include HCT-15 colon; HT29 colon; SNB-75 CNS; SNB-19 CNS; U251 CNS; PC-3 prostate; SK-MEL-5 melanoma; UACC-62 melanoma; LOX IMVI melanoma; SK-MEL-28 melanoma; SK-MEL-2 melanoma; EKVX NSCLC; SN12C renal; UO-31 renal; TK-10 renal; ACHN renal; CAKI-1 renal; A498 renal; CCRF-CEM leukemia; MOLT-4 leukemia.
What all share (test): NCI-60 one-dose screen, 48 h (100 = growth as untreated, 0 = no growth, -100 = all killed)
Conditions in all cases: 10 µM

Turning to `CC1(c2ccccc2)NC(=O)N(CC(=O)Nc2ccc(C(=O)/C=C/c3ccccc3)cc2)C1=O` (stereo not given), the growth in the assay with HCT-15 colon was 2.92% (active); with HT29 colon it was -23% (active); in the assay with SNB-75 CNS, 72.1%; in the assay with SNB-19 CNS, 66.1%; with U251 CNS, -15.2% (active); in the assay on PC-3 prostate it was 31.6%. The growth was 20.4% with SK-MEL-5 melanoma; 36.5% in the assay with UACC-62 melanoma; -72% (active) in the assay with LOX IMVI melanoma; 62.3% with SK-MEL-28 melanoma; 75.3% with SK-MEL-2 melanoma; 58.2% in the assay with EKVX NSCLC. Also, the growth in the assay with SN12C renal is 68.7%; with UO-31 renal it was 52.9%; in the assay on TK-10 renal, 92.1%; in the assay on ACHN renal it was 60.3%; in the assay on CAKI-1 renal, 61.9%; with A498 renal, 104%. In addition, the growth in the assay with CCRF-CEM leukemia was 35.7%; in the assay on MOLT-4 leukemia, 22.9%.

Regarding `CCOP(=O)(OCC)O[C@H]1CC[C@]2(C)[C@H]3CC[C@@H]4[C@@H]([C@](C)(O)CCC=C(C)C)CC[C@@]4(C)[C@]3(C)CC[C@H]2C1(C)C`, the growth in the assay with HCT-15 colon was 10.7%; in the assay on HT29 colon, -50.2% (active); in the assay with SNB-75 CNS, 51.4%; in the assay on SNB-19 CNS it was 45.4%; with U251 CNS, 12.8%; in the assay on PC-3 prostate, 19.8%. For the same compound, the growth with SK-MEL-5 melanoma was -84.2% (active); with UACC-62 melanoma, 43.5%; with LOX IMVI melanoma, -100% (active); with SK-MEL-28 melanoma, 48.8%; with SK-MEL-2 melanoma it was 17.1%; with EKVX NSCLC it was 28.2%. The growth was -51.7% (active) in the assay on SN12C renal; 24.8% in the assay on UO-31 renal; 36.6% in the assay with TK-10 renal; 28% with ACHN renal; 25.2% in the assay with CAKI-1 renal; 52.5% in the assay on A498 renal. The growth with CCRF-CEM leukemia was -21.2% (active); in the assay with MOLT-4 leukemia, -15.5% (active).

`C#CCNC(=O)CCC(=O)OC[C@]12CC[C@@H](C(=C)C)[C@@H]1C1CC[C@@H]3[C@@]4(C)CCCNC(C)(C)[C@@H]4CC[C@@]3(C)[C@]1(C)CC2` (stereo not given in full): the growth is -64.9% (active) in the assay on HCT-15 colon; -68.1% (active) in the assay with HT29 colon; 98.8% with SNB-75 CNS; 34% in the assay with SNB-19 CNS; -74.2% (active) in the assay with U251 CNS; -20.3% (active) in the assay on PC-3 prostate. Besides, the growth in the assay with SK-MEL-5 melanoma is -100% (active); in the assay on UACC-62 melanoma, -42.8% (active); in the assay with LOX IMVI melanoma, -100% (active); with SK-MEL-28 melanoma, -98.5% (active); in the assay with SK-MEL-2 melanoma, -66.1% (active); in the assay with EKVX NSCLC, 2.91% (active). Besides, the growth in the assay on SN12C renal is 19.2%; with UO-31 renal it was 33.5%; with TK-10 renal it was 11.6%; with ACHN renal it was 26.6%; in the assay with CAKI-1 renal it was 17.3%; in the assay with A498 renal, 68.5%. The growth is -13.2% (active) in the assay on CCRF-CEM leukemia and -3.06% (active) with MOLT-4 leukemia.

For the compound `N#Cc1c(-c2ccc(F)cc2)nc(SCc2ccc(F)cc2)nc1N1CCOCC1`, the growth was 79.9% in the assay on HCT-15 colon; 92.9% with HT29 colon; -17.5% (active) with SNB-75 CNS; 43.7% in the assay with SNB-19 CNS; 47.1% in the assay on U251 CNS; 71.6% with PC-3 prostate. Also, the growth is 74.3% in the assay on SK-MEL-5 melanoma; 69.3% in the assay on UACC-62 melanoma; 76.4% with LOX IMVI melanoma; 85.8% in the assay on SK-MEL-28 melanoma; 78.7% with SK-MEL-2 melanoma; 60.1% in the assay with EKVX NSCLC. The growth is 72.9% in the assay on SN12C renal; 86% in the assay on UO-31 renal; 77.6% in the assay on TK-10 renal; 46.7% in the assay with ACHN renal; 30.7% in the assay on CAKI-1 renal; 71.9% in the assay with A498 renal. In addition, the growth with CCRF-CEM leukemia was 87.1%; in the assay with MOLT-4 leukemia it was 91.6%.

Take `O=C(CSc1nnc(-c2c[nH]c3ccccc23)n1-c1ccccc1)Nc1ccc(C(=O)/C=C/c2ccc(Cl)cc2)cc1`: the growth with HCT-15 colon is 59.3%; in the assay with HT29 colon, 86.4%; in the assay on SNB-75 CNS, 80%; in the assay with SNB-19 CNS, 73.1%; in the assay on U251 CNS, 73.9%; with PC-3 prostate, 58.9%. For the same compound, the growth in the assay with SK-MEL-5 melanoma was 83.3%; in the assay on UACC-62 melanoma, 62.8%; in the assay with LOX IMVI melanoma it was 67.6%; with SK-MEL-28 melanoma it was 84.1%; in the assay with SK-MEL-2 melanoma, 87.6%; with EKVX NSCLC, 59%. Also, the growth in the assay with SN12C renal was 83%; in the assay on UO-31 renal, 45.8%; in the assay on TK-10 renal, 91.8%; with ACHN renal, 68.4%; in the assay with CAKI-1 renal, 68.2%; in the assay with A498 renal it was 90.7%. The growth in the assay with CCRF-CEM leukemia is 83.7%; in the assay on MOLT-4 leukemia, 58.8%.

For the compound `Cc1ccc(-c2cc(C(=O)N=Nc3c(O)[nH]c4ccc(Br)cc34)c3ccccc3n2)cc1`, the growth with HCT-15 colon is 8.77% (active); with HT29 colon, 42.1%; with SNB-75 CNS, 102%; in the assay on SNB-19 CNS it was 61.1%; with U251 CNS it was 21.7%; with PC-3 prostate it was 52.9%. Further, the growth was 96.7% in the assay on SK-MEL-5 melanoma; 60.6% in the assay with UACC-62 melanoma; 25.3% in the assay with LOX IMVI melanoma; 84.4% with SK-MEL-28 melanoma; 104% in the assay on SK-MEL-2 melanoma; 60.6% in the assay on EKVX NSCLC. Also, the growth in the assay on SN12C renal was 48.6%; in the assay with UO-31 renal, 52.2%; with TK-10 renal, 119%; with ACHN renal it was 52.3%; in the assay on CAKI-1 renal, 73.6%; in the assay on A498 renal, 125%. Further, the growth is 26.8% in the assay on CCRF-CEM leukemia and 14.9% with MOLT-4 leukemia.

Turning to `Brc1ccc(/C=N/Nc2ncnc3sc4c(c23)CCN(Cc2ccccc2)C4)cc1`, the growth in the assay on HCT-15 colon is 58.3%; in the assay with HT29 colon it was 4.77% (active); in the assay with SNB-75 CNS, -7.37% (active); with SNB-19 CNS it was 99.9%; with U251 CNS, 61.1%; in the assay with PC-3 prostate it was 61.6%. In addition, the growth in the assay on SK-MEL-5 melanoma was 94.8%; in the assay on UACC-62 melanoma, 90.3%; with LOX IMVI melanoma, 46.9%; in the assay on SK-MEL-28 melanoma it was 41.9%; in the assay with SK-MEL-2 melanoma, 112%; with EKVX NSCLC, 94.2%. Also, the growth in the assay with SN12C renal is 64.4%; in the assay with UO-31 renal it was 73.9%; in the assay with TK-10 renal it was 125%; with ACHN renal, 56.5%; in the assay on CAKI-1 renal, 70%; in the assay on A498 renal it was 117%. The growth with CCRF-CEM leukemia was 22.5%; in the assay with MOLT-4 leukemia it was 46.2%.
